From PubChem BioAssay AID1159580 (chemical genetic matrix, 2015)
Several values for one entry are separate records, joined by “and”; a condition that tells them apart may be missing. Identical values can stand only once. The whole screen tested about 5,500 compounds, of which about 2,000 (36%) were called active. Another 18% or so got no clear call; they are omitted. Rule as the data show it: active = normalized growth mostly below about 0.91 (no sharp cut-off); inconclusive = no clear call, values can overlap the other calls; inactive = mostly above about 0.92. The list shows a part of the results.

Experiment: chemical genetic growth profiling, strain panel (AID 1159580);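 also: tested at 20 µM; growth read once vehicle control cultures reached saturation at 30 °C; 1 = growth at the plate median or of vehicle wells; lower values mean less growth of the strain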
Conditions: S. cerevisiae deletion strains, growth OD

Measured: normalized growth

CNCCC(Oc1ccc(C(F)(F)F)cc1)c1ccccc1 (stereo unspecified)
inactive: locus YAL013W, strain DEP1, hits give low values 1 and 1.01 | locus YAL021C, strain ccr4, hits give low values 0.994 | locus YAL026C, strain drs2, hits give low values 0.991 | locus YAL030W, strain snc1, hits give low values 0.987 | locus YAL040C, strain CLN3, hits give low values 1.01 | locus YBL061C, strain skt5, hits give low values 0.986 | locus YBR009C, strain hhf1, hits give low values 0.99 | locus YBR021W, strain FUR4, hits give low values 0.967 | locus YBR023C, strain chs3, hits give low values 0.986 | locus YBR171W, strain sec66, hits give low values 0.991 | locus YBR229C, strain ROT2, hits give low values 1.01 | locus YBR231C, strain swc5, hits give low values 0.986 | locus YBR279W, strain paf1, hits give low values 0.985 | locus YCL011C, strain gbp2, hits give low values 0.991 | locus YCL016C, strain dcc1, hits give low values 0.995 | locus YCL029C, strain bik1, hits give low values 0.99 | locus YCL061C, strain MRC1 (second series), hits give low values 0.983 | locus YCL061C, strain MRC1, hits give low values 0.985 | locus YCL069W, strain vba3, hits give low values 0.998 | locus YCR088W, strain abp1, hits give low values 0.995 | locus YDL005C, strain med2, hits give low values 0.99 | locus YDL035C, strain GPR1, hits give low values 0.987 | locus YDL040C, strain nat1, hits give low values 0.985 | locus YDL074C, strain BRE1, hits give low values 0.993 | locus YDL101C, strain DUN1, hits give low values 1.02 | locus YDL134C, strain PPH21, hits give low values 1.01 | locus YDL185W, strain tfp1, hits give low values 1 | locus YDL192W, strain arf1, hits give low values 1 | locus YDR001C, strain nth1, hits give low values 0.998 | locus YDR069C, strain doa4, hits give low values 0.944 | locus YDR101C, strain arx1, hits give low values 0.987 | locus YDR150W, strain NUM1, hits give low values 1.01 | locus YDR159W, strain sac3, hits give low values 1 | locus YDR162C, strain NBP2, hits give low values 0.992 | locus YDR195W, strain ref2 0.995 | locus YDR297W, strain sur2, hits give low values 0.995 | locus YDR318W, strain mcm21, hits give low values 0.996 | locus YDR334W, strain swr1, hits give low values 0.987 | locus YDR335W, strain msn5, hits give low values 1 | locus YDR363W, strain ESC2, hits give low values 1.02 | locus YDR388W, hits give low values 0.93 | locus YDR392W, strain spt3, hits give low values 0.996 | locus YDR502C, strain sam2, hits give low values 0.991 | locus YEL003W, strain gim4, hits give low values 0.999 | locus YEL037C, strain rad23, hits give low values 0.993 | locus YEL061C, strain CIN8 (second series), hits give low values 0.998 | locus YEL061C, strain CIN8, hits give low values 1.01 | locus YER002W, strain NOP16, hits give low values 1 | locus YER015W, strain faa2, hits give low values 0.997 | locus YER016W, strain bim1, hits give low values 0.992 | locus YER110C, hits give low values 0.994 | locus YER111C, strain swi4, hits give low values 0.981 | locus YER155C, strain BEM2 (second series), hits give low values 1.01 | locus YER155C, strain BEM2, hits give low values 1.01 | locus YER167W, strain BCK2, hits give low values 1.01 | locus YFR010W, strain ubp6, hits give low values 0.972 | locus YGL078C, strain dbp3, hits give low values 0.99 | locus YGL086W, strain mad1, hits give low values 1 | locus YGL167C, strain pmr1, hits give low values 0.987 | locus YGL173C, strain kem1, hits give low values 0.982 | locus YGL227W, strain vid30, hits give low values 0.982 | locus YGL240W, strain doc1, hits give low values 0.975 | locus YGL248W, strain PDE1, hits give low values 1.02 | locus YGL253W, strain hxk2, hits give low values 0.977 | locus YGR078C, strain PAC10, hits give low values 0.948 and 0.983 | locus YGR135W, strain pre9, hits give low values 0.986 | locus YGR229C, strain SMI1, hits give low values 0.949 | locus YGR252W, strain gcn5, hits give low values 0.923 | locus YHR013C, strain ard1, hits give low values 0.922 | locus YHR027C, strain rpn1, hits give low values 0.991 | locus YHR030C, strain SLT2, hits give low values 1.01 and 1 | locus YHR079C, strain IRE1 (second series), hits give low values 0.997 | locus YHR079C, strain IRE1, hits give low values 1.03 | locus YHR094C, strain hxt1, hits give low values 1 | locus YHR129C, strain ARP1, hits give low values 1.02 | locus YHR142W, strain chs7, hits give low values 0.992 | locus YHR200W, strain rpn10, hits give low values 0.993 | locus YIL066C, strain RNR3, hits give low values 1.01 | locus YIL073C, strain SPO22, hits give low values 1.25 | locus YIL125W, strain kgd1, hits give low values 0.997 | locus YIR030C, strain dcg1, hits give low values 1 | locus YJL092W, strain hpr5, hits give low values 0.986 | locus YJL095W, strain BCK1 (second series), hits give low values 0.992 | locus YJL095W, strain BCK1, hits give low values 0.99 and 0.988 | locus YJL115W, strain asf1, hits give low values 0.993 | locus YJL129C, strain trk1, hits give low values 1.01 | locus YJL134W, strain LCB3, hits give low values 1 | locus YJL154C, strain vps35, hits give low values 1.01 | locus YJL164C, strain tpk1, hits give low values 0.987 | locus YJL166W, strain qcr8, hits give low values 0.99 | locus YJL168C, strain set2, hits give low values 0.993 | locus YJL187C, strain SWE1 (second series), hits give low values 1.02 | locus YJL187C, strain SWE1, hits give low values 0.986 | locus YJR043C, strain POL32, hits give low values 1 | locus YJR066W, strain TOR1, hits give low values 0.988
active: locus YDR137W, strain rgp1, hits give low values 1.2 [resistant]
